In PubChem BioAssay AID504339 (National Center for Advancing Translational Sciences (NCATS), 2011) one finds Potency data, which are given here for 99 compounds.

Molecules are shown by their SMILES. About 17,000 (4.4%) of roughly 390,000 compounds were called active. Where a call stands in place of a potency, no number is given. Roughly 8% stayed inconclusive and do not appear here. Calls come from the whole dose curve; as a rule, active = well fitted inhibition curve with a large enough effect; inconclusive = small, poorly fitted or top-dose-only effect; inactive = no such curve, though single readings can be large or run the other way. Only a selection was taken, and actives are over-represented in it overall.
Potency is the fitted concentration of half-maximal effect.

This test deals with Lysine-specific demethylase 4A (Homo sapiens) (UniProt O75164). Briefly: qHTS Assay for Inhibitors of JMJD2A-Tudor Domain. Note: nearly all actives have a fitted effect of over 50% in size. As to conditions: AlphaScreen JMJD2A-Tudor / H3K4me3 peptide binding; series mostly up to 114 µM. Background: qHTS replaces the single test concentration by a dilution series.
Lysine-specific demethylase 4A (Homo sapiens), sequence (O75164 whole entry, looked up, the tested form may be a part): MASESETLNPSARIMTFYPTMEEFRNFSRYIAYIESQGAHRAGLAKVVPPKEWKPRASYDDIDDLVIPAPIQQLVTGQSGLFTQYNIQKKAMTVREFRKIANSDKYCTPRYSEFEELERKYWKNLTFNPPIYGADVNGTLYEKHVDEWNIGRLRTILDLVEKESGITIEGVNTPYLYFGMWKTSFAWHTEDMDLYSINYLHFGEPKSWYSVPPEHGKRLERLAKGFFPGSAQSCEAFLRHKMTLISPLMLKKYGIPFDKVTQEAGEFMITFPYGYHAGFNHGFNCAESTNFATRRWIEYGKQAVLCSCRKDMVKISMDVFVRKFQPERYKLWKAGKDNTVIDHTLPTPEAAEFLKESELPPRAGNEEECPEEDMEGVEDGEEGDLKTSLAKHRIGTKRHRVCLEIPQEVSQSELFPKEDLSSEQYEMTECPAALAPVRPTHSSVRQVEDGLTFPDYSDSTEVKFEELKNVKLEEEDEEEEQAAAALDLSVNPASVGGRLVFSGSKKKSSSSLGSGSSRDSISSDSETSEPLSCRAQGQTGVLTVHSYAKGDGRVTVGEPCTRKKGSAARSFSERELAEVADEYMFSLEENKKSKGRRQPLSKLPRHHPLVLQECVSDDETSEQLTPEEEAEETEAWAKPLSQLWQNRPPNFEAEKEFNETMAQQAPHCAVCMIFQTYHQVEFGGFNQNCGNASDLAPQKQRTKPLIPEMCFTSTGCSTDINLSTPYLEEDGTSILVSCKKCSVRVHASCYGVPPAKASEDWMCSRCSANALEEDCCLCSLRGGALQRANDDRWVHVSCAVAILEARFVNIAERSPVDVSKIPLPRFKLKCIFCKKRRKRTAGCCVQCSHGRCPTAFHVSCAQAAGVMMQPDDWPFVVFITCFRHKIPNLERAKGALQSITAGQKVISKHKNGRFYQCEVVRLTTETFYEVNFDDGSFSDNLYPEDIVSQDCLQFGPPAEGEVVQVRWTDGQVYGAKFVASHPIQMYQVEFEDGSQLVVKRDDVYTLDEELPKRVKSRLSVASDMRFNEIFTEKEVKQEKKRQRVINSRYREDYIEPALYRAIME
Regarding `O=c1cc(-c2ccccc2)n2c(SCc3ccccc3)nnc2[nH]1`, the Potency result is “inactive”.
As for `CCN(CC)S(=O)(=O)c1ccc2c(c1)N(CC(=O)NCc1ccccc1)C(=O)CS2`, the entry is “inactive”.
As for `CC1CCCN(CC(=O)Nc2cc(Cl)ccc2Oc2ccccc2)C1` (centres undefined), the entry is “inactive”; as for `CC(=O)Nc1ccc(S(=O)(=O)Nc2ccc(N3CCCCC3)cc2)cc1`, 20 µM (active).
As for `O=C(Cc1ccccc1)NNC(=O)C1CCN(c2ncccn2)CC1`, the Potency entry is “inactive”.
In the case of `CCC(C)c1ccc2oc(-c3ccc(NC(=O)c4cc5ccccc5o4)cc3)nc2c1` (centres undefined) it was “inactive”; in that of `Cn1c(=O)c2c(nc(SCC(=O)Nc3ccc(F)cc3)n2Cc2ccccc2)n(C)c1=O`, “inactive”.
In the case of `CCO/C=C1\C(=O)N(c2ccc(OCC)cc2)C(=O)c2ccccc21` it was “inactive”.
With `Cc1c(NS(=O)(=O)c2ccc(Cl)cc2)c(=O)n(-c2ccccc2)n1C`, the Potency result was “inactive”.
On to `CC(=O)c1ccc(N2CCN(c3nc4c(S(=O)(=O)c5ccccc5)nnn4c4ccc(Cl)cc34)CC2)cc1`, for which the Potency result was “inactive”.
In the case of `Cc1ccc(Cl)cc1N(C)C(=O)C1CCCN(c2ncnc3onc(-c4ccc(F)cc4)c23)C1` (centres undefined) it was “inactive”; in that of `CCc1ccc(NC(=O)Cn2c(=O)n(CCC(=O)NCc3ccc4c(c3)OCO4)c(=O)c3ccccc32)cc1`, “inactive”; in that of `COc1ccnc(Oc2ccccc2)c1-c1ncn[nH]1`, “inactive”.
In the case of `COCCNC(=O)CSc1nc(-c2ccccc2)[nH]c1-c1ccc(C)cc1` it was “inactive”; in that of `NC(=O)C1CCN(C(=O)c2ccc3c(=O)n(Cc4cccc(Br)c4)c(=S)[nH]c3c2)CC1`, “inactive”; in that of `Cc1ccc(NC(=S)N(Cc2ccco2)C(C)c2cccs2)cc1` (centres undefined), “inactive”.
Turning to `CCCCN(CC)CCCNC(=O)c1nn(C)c2c1CS(=O)(=O)c1ccccc1-2`, the Potency entry was “inactive”.
In the case of `Cc1ccc(-c2nc(=N)sn2Cc2ccccc2)cc1` it was 4.47 µM (active).
With `O=C(Nc1ccc(N2CCCC2=O)cc1)c1cncc(Br)c1`, the Potency result is “inactive”.
In the case of `COc1cccc(Cn2c(SCc3ccc(C(=O)N4CCCCC4)cc3)nc3ccncc32)c1` it was “inactive”.
In the case of `COc1cc2[nH]c(=O)n(Cc3ccc(C(=O)NCc4ccc(C)cc4)cc3)c(=O)c2cc1OC`, the Potency entry is “inactive”.
On to `O=C(CCSCc1ccccc1F)N1CCN(c2ccc(Cl)cc2)CC1`, for which the Potency entry was “inactive”.
As for `CCn1c2ccccc2c2cc(NC(=O)C/C(C)=N/NC(=O)c3ccccc3N)ccc21`, the entry is “inactive”.
For the compound `Clc1ccc(CSc2nncn3c2cc2occc23)cc1`, the Potency is 39.8 µM (active).
As for `COc1cccc2cc(-c3nc(Cl)c4c5c(sc4n3)CC(C)CC5)c(=O)oc12` (centres undefined), the entry is “inactive”; as for `CNC(=O)[C@]1(C(F)(F)F)C[C@H](CCc2ccccc2)CCCO1`, “inactive”; as for `Cn1c(=O)c2c(SCC(=O)N3CCc4ccccc43)nc(-c3ccc(Cl)cc3)nc2n(C)c1=O`, “inactive”.
Take `COc1ccc(C2CC(=O)Oc3ccc(C(C)(C)C)cc32)cc1` (centres undefined): the Potency entry is “inactive”.
As for `Cc1ccccc1-c1n[nH]c(=S)n1C`, the figure is 7.08 µM (active).
Take `Cc1nc2ccc(S(=O)(=O)N(CC(=O)Nc3ccc(F)cc3)Cc3ccccc3)cc2s1`: the Potency result is “inactive”.
In the case of `Cc1ccc(NC(=O)Cn2cnc3nc4c(cc3c2=O)CCCC4)cc1Cl`, the Potency entry was “inactive”.
Regarding `S=c1[nH]nc(-c2cc(-c3ccccc3)n[nH]2)n1/N=C/c1c2ccccc2cc2ccccc12`, the Potency was 39.8 µM (active).
As for `COc1ccc(CNC(=O)CCc2c(C)nn(-c3ccc(N4CCCC4)nn3)c2C)cc1`, the Potency entry was “inactive”.
In the case of `COc1ccc2c(c1)c(=Cc1ccc(N(C)C)cc1)c1cc(-c3ccccc3)[n+](C)n12` it was 22.4 µM (active); in that of `COc1ccc(-n2c(C)nc3c(cnn3-c3ccc(F)cc3)c2=O)cc1`, “inactive”; in that of `CN(C)c1ccc(/C=C/C(=O)c2ccc(C(C)(C)C)cc2)cc1[N+](=O)[O-]`, 11.2 µM (active).
With `CCS(=O)(=O)N1CCc2cc(C(=O)NCc3ccc(C)cc3)ccc21`, the Potency result is “inactive”.
As for `CC1CCN(c2ccc(C(=O)Nc3nnc(C4CC4)s3)cc2[N+](=O)[O-])CC1`, the entry is “inactive”; as for `CCCCc1nn2c(=O)cc(COC(=O)c3ccccc3NC(=O)C(C)(C)C)nc2s1`, “inactive”.
In the case of `CC(=O)N1CCCc2cc(S(=O)(=O)Nc3ccc(Cl)cc3F)ccc21` it was “inactive”; in that of `Cc1ccc(C)c2c1cc(C)c1nnc(SCC(=O)Nc3cccc(C(=O)O)c3)n12`, 12.6 µM (active); in that of `Nc1ncc(S(=O)(=O)Nc2ccc(OC(F)(F)F)cc2)cn1`, “inactive”.
Take `CC(=O)c1nn(-c2ccc(OC(F)(F)F)cc2)nc1Nc1ccccc1`: the Potency result was “inactive”.
Regarding `CCCCC(CC(C)O)c1n[nH]c(=S)n1-c1ccccc1` (centres undefined), the Potency was 28.2 µM (active).
In the case of `COc1ccc(CNC(=O)C2=Cc3cccc(OC)c3OC2)cc1OC` it was “inactive”.
As for `Cc1cccc(CSc2nc3ccncc3n2Cc2ccc(C(=O)O)cc2)c1`, the entry is “inactive”.
Consider `COc1ccc(-c2onc(C)c2C)cc1S(=O)(=O)NCC1CCN(Cc2cccc(F)c2)CC1`, for which the Potency result was “inactive”.
In the case of `COc1cccc(NC(=O)c2ccc3nc(CCc4ccccc4)oc3c2)c1` it was “inactive”; in that of `c1ccc2c(C[n+]3csc4ccccc43)cccc2c1`, 17.8 µM (active).
As for `O=C(CNC(=O)c1ccccc1)OC(C(=O)Nc1cc([N+](=O)[O-])ccc1F)c1ccccc1` (centres undefined), the entry is “inactive”; as for `C=CCn1c(SCC(=O)NC23CC4CC(CC(C4)C2)C3)nc(O)cc1=O`, “inactive”.
As for `Cc1ccc(C(=O)Nc2ccc(OCc3cc(=O)n4c(C)csc4n3)cc2)cc1`, the entry is “inactive”.
Turning to `CCn1c(-c2ccoc2C)n[nH]c1=S`, the Potency is 10 µM (active).
In the case of `CC(C)c1cc(N=O)cc(C(C)C)c1O` it was “inactive”; in that of `Cc1cc(C)cc(NC(=O)CCS(=O)(=O)c2cc3c4c(c2)CCN4C(=O)CC3)c1`, “inactive”.
As for `O=C(NCCCNCc1ccccc1)c1ccc(/C=N/O)nc1`, the Potency was 7.94 µM (active).
Turning to `c1ccc2c(CCN3CCNC[C@H]3Cc3cccc4ccccc34)cccc2c1`, the Potency was 56.2 µM (active).
As for `CSc1ccccc1-c1nnc(NC(=O)c2ccc3c(c2)OCCO3)o1`, the entry is “inactive”.
In the case of `COc1ccccc1C(=O)NC(=O)COC(=O)c1ccco1` it was “inactive”; in that of `CC1Cc2cc(S(=O)(=O)CCC(=O)NCc3ccc(Cl)cc3)ccc2N1C(=O)C1CC1` (centres undefined), “inactive”.
Consider `COc1ccc(S(=O)(=O)c2c(Nc3ccc(C)cc3)sc(C(=O)c3ccc(C)cc3)c2N)cc1`, for which the Potency result is “inactive”.
As for `O=C(CSCc1cnn(-c2ccccc2)c1-n1cccc1)NCc1ccccc1Br`, the entry is “inactive”.
Consider `CCCn1c(=N)c(C(=O)NCc2ccccc2)cc2c(=O)n3cccc(C)c3nc21`, for which the Potency result was “inactive”.
In the case of `CC(C)Cn1c(-c2ccc(S(=O)(=O)N3CCOCC3)cc2)csc1=Nc1cc(Cl)ccc1Cl` it was “inactive”.
As for `COCCCNCCOCCOc1ccc(Cl)cc1Br`, the Potency was 1.78 µM (active).
In the case of `CC(=O)N1CCN(CC(=O)Nc2ccc(C)c(F)c2)CC1` it was 17.8 µM (active).
As for `CC(C)(C)c1ccc(C(=O)Nc2ccc3c(c2)CCCN3C(=O)c2cccs2)cc1`, the entry is “inactive”; as for `Cc1nc(N2CCOCC2)c2c(C(=O)NCc3cccc(Cl)c3)c(C)oc2n1`, “inactive”.
As for `O=C(O)c1ccc(Cn2c(SCc3ccc(F)cc3)nc3ccncc32)cc1`, the entry is “inactive”; as for `Cc1ccc(CSc2nc3cccnc3n2Cc2ccc(C(=O)NC3CC3)cc2)cc1`, “inactive”.
As for `CCOc1ccc(NC(=O)CCS(=O)(=O)c2cccc3nsnc23)cc1`, the Potency entry was “inactive”.
Take `CCOc1ccccc1NC(=O)C1CCCN(S(=O)(=O)c2cn(C)cn2)C1` (centres undefined): the Potency entry was “inactive”.
As for `CN(Cc1cncn1C)c1ncnc2ccc(-c3ccc4c(c3)OCO4)cc12`, the entry is “inactive”; as for `CCS(=O)(=O)C1=NSC2=NC(=O)/C(=C\c3ccc(OS(=O)(=O)c4ccccc4)cc3)C(=N)N21`, 44.7 µM (active).
As for `Cc1cccc2c(=O)cc(CSc3ccccc3NC(=O)C(C)C)[nH]c12`, the entry is “inactive”; as for `CCCCNC(=O)C1CCC(CNS(=O)(=O)c2ccc(NC(C)=O)cc2)CC1` (centres undefined), “inactive”.
As for `O=C(OCc1cc(=O)n2nc(C3CC3)sc2n1)c1ccccc1Cl`, the entry is “inactive”; as for `CCOC(=O)CC1C(=O)NCCN1c1nc2c(C)cccn2c(=O)c1/C=C1\SC(=S)N(C(C)CC)C1=O` (centres undefined), “inactive”; as for `CSCCC(NC(=O)c1cc([N+](=O)[O-])cc([N+](=O)[O-])c1)c1nc2ccccc2[nH]1` (centres undefined), “inactive”.
For the compound `COc1cccc(NC(=O)c2csnn2)c1`, the Potency result was “inactive”.
In the case of `CCN(c1ccccc1)S(=O)(=O)c1ccc2[nH]c(=O)[nH]c2c1` it was 56.2 µM (active); in that of `Cc1cc(C)c(NC(=O)c2cc3sc(Cl)cc3n2C)c(C)c1`, “inactive”; in that of `Cc1ccc(Cn2ncc3c4sc(C)cc4n(C)c3c2=O)c(C)c1`, “inactive”.
For `O=C(c1ccco1)N(Cc1cccs1)c1ccc(O)cc1`, the Potency entry is “inactive”.
In the case of `CCCCOc1ccc(C(=O)Nc2cccc(-c3nc4ccccc4o3)c2C)cc1` it was “inactive”.
As for `C=CCC(Nc1ccccc1)c1cccc(OC)c1OC` (centres undefined), the entry is “inactive”.
As for `Cc1ccc(S(=O)(=O)N2CCC(C(=O)N3CCCCCCC3)CC2)cc1`, the Potency result is “inactive”.
In the case of `CCOC(=O)C1CCN(CCC(=O)Nc2cccc(C)c2)CC1`, the Potency entry is “inactive”.
As for `CCc1ccc(NC(=O)c2ccc(Cn3cc([N+](=O)[O-])cn3)cc2)cc1`, the entry is “inactive”; as for `CC1Cc2cc(S(=O)(=O)CCC(=O)Nc3ccc(F)c(Cl)c3)ccc2N1C(=O)C1CC1` (centres undefined), “inactive”; as for `Fc1ccc(/C=N/n2c(COc3ccccc3)n[nH]c2=S)cc1`, 56.2 µM (active).
Take `Cc1cc2nc(C)n(CCCNC(=O)Nc3ccccc3)c2cc1C`: the Potency result was “inactive”.
In the case of `CCOC(=O)c1cccc(NS(=O)(=O)c2cc(-c3cnc(C)o3)ccc2OC)c1`, the Potency entry was “inactive”.
As for `CCCCCCC1(C)NC(c2ccc3c(c2)OCO3)=CC(c2ccccc2O)N1` (centres undefined), the entry is “inactive”; as for `Cc1cc(C)c2oc(C(=O)Nc3c(C(=O)Nc4ccccc4)oc4ccccc34)cc(=O)c2c1`, “inactive”; as for `CCCN(CCC)CCCNC(=O)Cn1ncc2c3ccccc3n(Cc3ccccc3)c2c1=O`, “inactive”.
In the case of `Cc1cccc2nc(-c3ccc(Cl)s3)c(Nc3ccc4c(c3)OCCO4)n12` it was 31.6 µM (active).
On to `CCOc1ccc(-n2c(O)c(/C=N/Nc3nnc(C)c(=O)[nH]3)c3ccccc3c2=O)cc1`, for which the Potency was 28.2 µM (active).
As for `O=C(C1CC(=O)N(C2CCCCC2)C1)N1CCN(c2ccccc2)CC1` (centres undefined), the entry is “inactive”.
